# According to publication PMC11062922 (Nature Chemical Biology, 2023):
# Where two headings read alike, the source gives them in different places.
# Experiments:
# AURKA = settings: read-out: apparent Kd, n = 1
# CHEK1 = settings: read-out: apparent Kd, n = 1
substance,measurement,setting,value
Lestaurtinib,potency estimated from few doses,"AURKA; compound concentrations:100 nM and 1000 nM (sheet 'Lestaurtinib' of Supplementary Table 1),run:Lestaurtinib_02802_R1,Plate:MR029",16.2 nM
same,potency estimated from few doses,"AURKA; compound concentrations:100 nM and 1000 nM (sheet 'Lestaurtinib' of Supplementary Table 1),run:Lestaurtinib_02802_R2,Plate:MR029",15.9 nM
same,potency estimated from few doses,"AURKA; compound concentrations:100 nM and 1000 nM (sheet 'Lestaurtinib' of Supplementary Table 1),run:Lestaurtinib_02802_R3,Plate:MR029",14.1 nM
same,potency estimated from few doses,"AURKA; compound concentrations:100 nM and 1000 nM (sheet 'Lestaurtinib' of Supplementary Table 1),run:Lestaurtinib_02896_R1,Plate:MR030",15.4 nM
same,potency estimated from few doses,"AURKA; compound concentrations:100 nM and 1000 nM (sheet 'Lestaurtinib' of Supplementary Table 1),run:Lestaurtinib_02896_R2,Plate:MR030",16.3 nM
same,potency estimated from few doses,"AURKA; compound concentrations:100 nM and 1000 nM (sheet 'Lestaurtinib' of Supplementary Table 1),run:Lestaurtinib_02896_R3,Plate:MR030",16.2 nM
same,potency estimated from few doses,"AURKA; compound concentrations:100 nM and 1000 nM (sheet 'Lestaurtinib' of Supplementary Table 1),run:Lestaurtinib_03172_R1,Plate:MR031",17 nM
same,potency estimated from few doses,"AURKA; compound concentrations:100 nM and 1000 nM (sheet 'Lestaurtinib' of Supplementary Table 1),run:Lestaurtinib_03252_R1,Plate:MR032",16.3 nM
same,potency estimated from few doses,"AURKA; compound concentrations:100 nM and 1000 nM (sheet 'Lestaurtinib' of Supplementary Table 1),run:Lestaurtinib_03260_R1,Plate:MR033",27.5 nM
same,potency estimated from few doses,"AURKA; compound concentrations:100 nM and 1000 nM (sheet 'Lestaurtinib' of Supplementary Table 1),run:Lestaurtinib_03260_R3,Plate:MR033",22.2 nM
same,potency estimated from few doses,"CHEK1; compound concentrations:100 nM and 1000 nM (sheet 'Lestaurtinib' of Supplementary Table 1),run:Lestaurtinib_02339_R1,Plate:MR001",99.6 nM
same,potency estimated from few doses,"CHEK1; compound concentrations:100 nM and 1000 nM (sheet 'Lestaurtinib' of Supplementary Table 1),run:Lestaurtinib_02339_R2,Plate:MR001",72.8 nM
same,potency estimated from few doses,"CHEK1; compound concentrations:100 nM and 1000 nM (sheet 'Lestaurtinib' of Supplementary Table 1),run:Lestaurtinib_02339_R3,Plate:MR001",71.3 nM
same,potency estimated from few doses,"CHEK1; compound concentrations:100 nM and 1000 nM (sheet 'Lestaurtinib' of Supplementary Table 1),run:Lestaurtinib_02364_R1,Plate:MR002",67.1 nM
same,potency estimated from few doses,"CHEK1; compound concentrations:100 nM and 1000 nM (sheet 'Lestaurtinib' of Supplementary Table 1),run:Lestaurtinib_02364_R3,Plate:MR002",86.4 nM
same,potency estimated from few doses,"CHEK1; compound concentrations:100 nM and 1000 nM (sheet 'Lestaurtinib' of Supplementary Table 1),run:Lestaurtinib_02367_R2,Plate:MR003",78 nM
same,potency estimated from few doses,"CHEK1; compound concentrations:100 nM and 1000 nM (sheet 'Lestaurtinib' of Supplementary Table 1),run:Lestaurtinib_02381_R1,Plate:MR004",78.7 nM
same,potency estimated from few doses,"CHEK1; compound concentrations:100 nM and 1000 nM (sheet 'Lestaurtinib' of Supplementary Table 1),run:Lestaurtinib_02381_R3,Plate:MR004",61.8 nM
same,potency estimated from few doses,"CHEK1; compound concentrations:100 nM and 1000 nM (sheet 'Lestaurtinib' of Supplementary Table 1),run:Lestaurtinib_02407_R1,Plate:MR005",73.9 nM
same,potency estimated from few doses,"CHEK1; compound concentrations:100 nM and 1000 nM (sheet 'Lestaurtinib' of Supplementary Table 1),run:Lestaurtinib_02407_R2,Plate:MR005",71 nM
same,potency estimated from few doses,"CHEK1; compound concentrations:100 nM and 1000 nM (sheet 'Lestaurtinib' of Supplementary Table 1),run:Lestaurtinib_02422_R1,Plate:MR006",70.8 nM
same,potency estimated from few doses,"CHEK1; compound concentrations:100 nM and 1000 nM (sheet 'Lestaurtinib' of Supplementary Table 1),run:Lestaurtinib_02422_R2,Plate:MR006",31 nM
same,potency estimated from few doses,"CHEK1; compound concentrations:100 nM and 1000 nM (sheet 'Lestaurtinib' of Supplementary Table 1),run:Lestaurtinib_02422_R3,Plate:MR006",76.2 nM
same,potency estimated from few doses,"CHEK1; compound concentrations:100 nM and 1000 nM (sheet 'Lestaurtinib' of Supplementary Table 1),run:Lestaurtinib_02437_R2,Plate:MR007",67.9 nM
same,potency estimated from few doses,"CHEK1; compound concentrations:100 nM and 1000 nM (sheet 'Lestaurtinib' of Supplementary Table 1),run:Lestaurtinib_02437_R3,Plate:MR007",17.2 nM
same,potency estimated from few doses,"CHEK1; compound concentrations:100 nM and 1000 nM (sheet 'Lestaurtinib' of Supplementary Table 1),run:Lestaurtinib_02438_R2,Plate:MR008",88.5 nM
same,potency estimated from few doses,"CHEK1; compound concentrations:100 nM and 1000 nM (sheet 'Lestaurtinib' of Supplementary Table 1),run:Lestaurtinib_02438_R3,Plate:MR008",99.8 nM
same,potency estimated from few doses,"CHEK1; compound concentrations:100 nM and 1000 nM (sheet 'Lestaurtinib' of Supplementary Table 1),run:Lestaurtinib_02443_R2,Plate:MR009",94.3 nM
same,potency estimated from few doses,"CHEK1; compound concentrations:100 nM and 1000 nM (sheet 'Lestaurtinib' of Supplementary Table 1),run:Lestaurtinib_02473_R1,Plate:MR010",72.2 nM
same,potency estimated from few doses,"CHEK1; compound concentrations:100 nM and 1000 nM (sheet 'Lestaurtinib' of Supplementary Table 1),run:Lestaurtinib_02473_R2,Plate:MR010",70.2 nM
same,potency estimated from few doses,"CHEK1; compound concentrations:100 nM and 1000 nM (sheet 'Lestaurtinib' of Supplementary Table 1),run:Lestaurtinib_02482_R1,Plate:MR011",78 nM
same,potency estimated from few doses,"CHEK1; compound concentrations:100 nM and 1000 nM (sheet 'Lestaurtinib' of Supplementary Table 1),run:Lestaurtinib_02482_R3,Plate:MR011",92.6 nM
same,potency estimated from few doses,"CHEK1; compound concentrations:100 nM and 1000 nM (sheet 'Lestaurtinib' of Supplementary Table 1),run:Lestaurtinib_02487_R1,Plate:MR012",69.6 nM
same,potency estimated from few doses,"CHEK1; compound concentrations:100 nM and 1000 nM (sheet 'Lestaurtinib' of Supplementary Table 1),run:Lestaurtinib_02487_R2,Plate:MR012",86.9 nM
same,potency estimated from few doses,"CHEK1; compound concentrations:100 nM and 1000 nM (sheet 'Lestaurtinib' of Supplementary Table 1),run:Lestaurtinib_02487_R3,Plate:MR012",87.7 nM
same,potency estimated from few doses,"CHEK1; compound concentrations:100 nM and 1000 nM (sheet 'Lestaurtinib' of Supplementary Table 1),run:Lestaurtinib_02496_R1,Plate:MR013",92.6 nM
same,potency estimated from few doses,"CHEK1; compound concentrations:100 nM and 1000 nM (sheet 'Lestaurtinib' of Supplementary Table 1),run:Lestaurtinib_02496_R2,Plate:MR013",79.6 nM
same,potency estimated from few doses,"CHEK1; compound concentrations:100 nM and 1000 nM (sheet 'Lestaurtinib' of Supplementary Table 1),run:Lestaurtinib_02566_R1,Plate:MR014",88.2 nM
same,potency estimated from few doses,"CHEK1; compound concentrations:100 nM and 1000 nM (sheet 'Lestaurtinib' of Supplementary Table 1),run:Lestaurtinib_02566_R2,Plate:MR014",75.6 nM
same,potency estimated from few doses,"CHEK1; compound concentrations:100 nM and 1000 nM (sheet 'Lestaurtinib' of Supplementary Table 1),run:Lestaurtinib_02566_R3,Plate:MR014",66.8 nM
same,potency estimated from few doses,"CHEK1; compound concentrations:100 nM and 1000 nM (sheet 'Lestaurtinib' of Supplementary Table 1),run:Lestaurtinib_02572_R1,Plate:MR015",89.7 nM
same,potency estimated from few doses,"CHEK1; compound concentrations:100 nM and 1000 nM (sheet 'Lestaurtinib' of Supplementary Table 1),run:Lestaurtinib_02584_R1,Plate:MR017",76.9 nM
same,potency estimated from few doses,"CHEK1; compound concentrations:100 nM and 1000 nM (sheet 'Lestaurtinib' of Supplementary Table 1),run:Lestaurtinib_02584_R3,Plate:MR017",87.5 nM
